{
  "source": "the supplement of paper PMC10849652",
  "note": "Of roughly 8,800 targets only a part is listed; those with a hit were picked by preference. About 0.5% of all pairs of compound and target were hits. A number with no mark means an inactive call.",
  "data": [
    {"compound": "CC1=C(SC2=C1C(=N[C@H](C3=NN=C(N32)C)CC(=O)N)C4=CC=C(C=C4)Cl)C", "test": "log2 fold change, soluble protein after heating vs DMSO (PISA); higher = thermal stabilisation; K562 lysate, 10 uM; active = over 0.2 and 3.5 SD of the protein, either way, in both replicates (recomputed)", "outline": "(§1)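 To prepare the extract, K562 pellets were dounce-homogenised in PBS pH 7.4 with 1 mM MgCl2, giving crude material at 1 mg/mL protein. This was treated with 10 μM compound for 30 min, then heated in aliquots for 3 min over 48°C-58°C before pooling and addition of NP-40 to 0.5% at 4°C. Centrifugation at 21,000xg for 90 min left soluble protein in the supernatant, which TMTpro 16plex LC-MS/MS quantified with equalised channel sums. Results are log-two fold changes in thermal stability compared with solvent controls, from duplicates.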", "values": [
      {"target": "SMYD3 (UniProt Q9H7B4)", "log2 fold change": 0.05},
      {"target": "SPAG1 (UniProt Q07617)", "log2 fold change": -0.327},
      {"target": "SP1 (UniProt P08047)", "log2 fold change": 0.042},
      {"target": "SLC27A4 (UniProt Q6P1M0)", "sequence (Q6P1M0 whole entry, looked up)": "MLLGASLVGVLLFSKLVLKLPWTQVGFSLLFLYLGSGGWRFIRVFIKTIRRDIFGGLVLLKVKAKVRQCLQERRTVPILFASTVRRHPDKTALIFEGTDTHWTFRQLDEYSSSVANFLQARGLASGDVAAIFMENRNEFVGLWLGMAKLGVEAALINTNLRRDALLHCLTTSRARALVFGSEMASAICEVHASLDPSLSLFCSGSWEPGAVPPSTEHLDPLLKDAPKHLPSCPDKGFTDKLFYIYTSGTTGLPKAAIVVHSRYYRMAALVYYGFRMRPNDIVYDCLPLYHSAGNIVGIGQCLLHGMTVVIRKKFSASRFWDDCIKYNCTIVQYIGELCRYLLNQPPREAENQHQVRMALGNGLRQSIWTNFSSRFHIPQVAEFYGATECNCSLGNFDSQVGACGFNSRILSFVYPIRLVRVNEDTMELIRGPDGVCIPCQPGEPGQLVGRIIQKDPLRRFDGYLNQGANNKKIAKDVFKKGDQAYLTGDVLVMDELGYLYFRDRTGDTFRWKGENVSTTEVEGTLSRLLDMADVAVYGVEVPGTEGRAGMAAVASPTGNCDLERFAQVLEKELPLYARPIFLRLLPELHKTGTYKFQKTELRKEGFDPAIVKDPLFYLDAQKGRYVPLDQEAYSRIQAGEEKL", "log2 fold change": -0.006},
      {"target": "SMC1B isoform 3 (UniProt Q8NDV3)", "sequence (Q8NDV3 whole entry, looked up)": "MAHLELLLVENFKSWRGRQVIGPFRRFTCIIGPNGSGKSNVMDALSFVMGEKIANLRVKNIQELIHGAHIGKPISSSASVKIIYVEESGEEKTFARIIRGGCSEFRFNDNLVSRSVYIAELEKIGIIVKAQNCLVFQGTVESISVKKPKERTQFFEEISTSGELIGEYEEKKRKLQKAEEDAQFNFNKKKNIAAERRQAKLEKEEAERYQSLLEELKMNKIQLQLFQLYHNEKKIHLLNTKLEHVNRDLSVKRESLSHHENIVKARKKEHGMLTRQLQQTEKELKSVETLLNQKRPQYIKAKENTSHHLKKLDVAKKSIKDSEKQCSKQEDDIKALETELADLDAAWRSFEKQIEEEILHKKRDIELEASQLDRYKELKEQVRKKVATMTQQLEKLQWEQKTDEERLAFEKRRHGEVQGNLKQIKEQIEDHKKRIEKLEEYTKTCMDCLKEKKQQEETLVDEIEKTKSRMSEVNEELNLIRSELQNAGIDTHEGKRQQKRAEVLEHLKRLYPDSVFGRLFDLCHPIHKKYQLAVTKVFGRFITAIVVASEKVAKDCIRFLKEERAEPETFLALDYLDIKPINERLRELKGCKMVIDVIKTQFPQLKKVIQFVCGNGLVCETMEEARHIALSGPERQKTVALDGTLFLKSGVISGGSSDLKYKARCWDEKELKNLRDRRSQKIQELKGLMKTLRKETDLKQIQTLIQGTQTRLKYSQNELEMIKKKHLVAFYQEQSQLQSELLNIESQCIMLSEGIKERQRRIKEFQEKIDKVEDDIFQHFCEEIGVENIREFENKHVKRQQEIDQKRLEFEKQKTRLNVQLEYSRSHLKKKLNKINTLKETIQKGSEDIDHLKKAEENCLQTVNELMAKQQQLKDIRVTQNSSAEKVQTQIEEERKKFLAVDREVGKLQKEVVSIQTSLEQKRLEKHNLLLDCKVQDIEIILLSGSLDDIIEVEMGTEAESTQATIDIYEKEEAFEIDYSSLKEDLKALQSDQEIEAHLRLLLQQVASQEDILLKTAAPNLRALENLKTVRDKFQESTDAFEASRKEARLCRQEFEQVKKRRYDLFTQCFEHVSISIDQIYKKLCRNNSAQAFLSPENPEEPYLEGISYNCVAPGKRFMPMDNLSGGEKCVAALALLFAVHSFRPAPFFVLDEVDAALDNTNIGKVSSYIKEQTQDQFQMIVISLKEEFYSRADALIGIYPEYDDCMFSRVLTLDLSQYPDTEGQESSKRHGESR", "log2 fold change": 0.076},
      {"target": "SH3GL1 (UniProt Q99961)", "log2 fold change": 0.016},
      {"target": "STMN3 (UniProt Q9NZ72)", "sequence (Q9NZ72 whole entry, looked up)": "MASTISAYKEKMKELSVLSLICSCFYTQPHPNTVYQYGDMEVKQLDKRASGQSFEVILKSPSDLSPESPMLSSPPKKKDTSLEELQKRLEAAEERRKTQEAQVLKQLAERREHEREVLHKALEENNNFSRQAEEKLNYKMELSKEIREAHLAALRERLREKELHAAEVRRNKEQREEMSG", "log2 fold change": -0.053},
      {"target": "SFN (UniProt P31947)", "log2 fold change": -0.033},
      {"target": "SRGN (UniProt P10124)", "log2 fold change": 0.14},
      {"target": "SLC38A10 (UniProt Q9HBR0)", "log2 fold change": 0.007},
      {"target": "STK36 (UniProt Q9NRP7)", "log2 fold change": 0.174},
      {"target": "SPA17 (UniProt Q15506)", "sequence (Q15506 whole entry, looked up)": "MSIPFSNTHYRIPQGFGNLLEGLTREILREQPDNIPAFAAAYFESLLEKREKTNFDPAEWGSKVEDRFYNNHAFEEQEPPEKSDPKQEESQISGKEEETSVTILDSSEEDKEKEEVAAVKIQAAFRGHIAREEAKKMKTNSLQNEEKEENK", "log2 fold change": -0.064},
      {"target": "STUB1 (UniProt Q9UNE7)", "log2 fold change": 0.036},
      {"target": "SLC16A1 (UniProt P53985)", "log2 fold change": 0.002},
      {"target": "SPAG5 (UniProt Q96R06)", "log2 fold change": 0.004},
      {"target": "SLC12A6 (UniProt Q9UHW9)", "sequence (Q9UHW9 whole entry, looked up)": "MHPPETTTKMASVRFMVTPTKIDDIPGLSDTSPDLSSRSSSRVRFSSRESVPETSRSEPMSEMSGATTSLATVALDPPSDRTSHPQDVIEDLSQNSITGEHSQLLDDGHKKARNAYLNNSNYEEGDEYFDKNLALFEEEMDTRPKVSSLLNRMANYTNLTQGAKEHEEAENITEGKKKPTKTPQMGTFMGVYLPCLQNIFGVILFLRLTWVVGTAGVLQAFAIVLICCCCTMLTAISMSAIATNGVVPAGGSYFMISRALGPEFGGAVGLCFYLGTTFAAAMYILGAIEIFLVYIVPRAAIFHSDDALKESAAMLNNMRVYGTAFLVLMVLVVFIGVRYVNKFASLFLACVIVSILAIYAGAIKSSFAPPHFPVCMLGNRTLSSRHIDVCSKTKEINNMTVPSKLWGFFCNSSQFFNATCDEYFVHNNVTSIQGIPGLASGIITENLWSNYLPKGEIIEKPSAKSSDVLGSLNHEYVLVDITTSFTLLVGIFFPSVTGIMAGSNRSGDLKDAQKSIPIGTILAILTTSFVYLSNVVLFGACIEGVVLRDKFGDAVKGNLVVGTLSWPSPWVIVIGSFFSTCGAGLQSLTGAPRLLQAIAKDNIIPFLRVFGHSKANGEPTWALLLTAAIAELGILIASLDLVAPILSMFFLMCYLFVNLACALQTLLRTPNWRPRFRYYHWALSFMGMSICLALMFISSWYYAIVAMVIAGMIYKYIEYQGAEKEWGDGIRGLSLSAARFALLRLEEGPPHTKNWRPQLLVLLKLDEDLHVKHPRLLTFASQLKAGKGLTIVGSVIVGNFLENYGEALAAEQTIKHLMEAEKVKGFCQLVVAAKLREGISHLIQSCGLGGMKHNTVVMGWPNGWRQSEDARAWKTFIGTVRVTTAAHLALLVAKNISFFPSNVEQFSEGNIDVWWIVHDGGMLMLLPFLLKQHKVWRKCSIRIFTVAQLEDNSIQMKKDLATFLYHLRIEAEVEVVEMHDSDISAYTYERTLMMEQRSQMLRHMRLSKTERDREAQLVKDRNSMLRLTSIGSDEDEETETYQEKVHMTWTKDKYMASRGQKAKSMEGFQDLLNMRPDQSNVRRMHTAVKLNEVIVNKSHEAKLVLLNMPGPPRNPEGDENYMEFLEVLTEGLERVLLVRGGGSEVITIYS", "log2 fold change": 0.017},
      {"target": "TAF1B (UniProt Q53T94)", "log2 fold change": 0.071},
      {"target": "SF3B6 (UniProt Q9Y3B4)", "sequence (Q9Y3B4 whole entry, looked up)": "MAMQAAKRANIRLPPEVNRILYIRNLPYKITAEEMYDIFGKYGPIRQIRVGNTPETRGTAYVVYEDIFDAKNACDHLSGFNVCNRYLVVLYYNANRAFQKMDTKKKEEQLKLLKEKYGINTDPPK", "log2 fold change": -0.032},
      {"target": "SORBS3 (UniProt O60504)", "log2 fold change": 0.081},
      {"target": "SRPK1 (UniProt Q96SB4)", "log2 fold change": -0.023},
      {"target": "SURF2 (UniProt Q15527)", "sequence (Q15527 whole entry, looked up)": "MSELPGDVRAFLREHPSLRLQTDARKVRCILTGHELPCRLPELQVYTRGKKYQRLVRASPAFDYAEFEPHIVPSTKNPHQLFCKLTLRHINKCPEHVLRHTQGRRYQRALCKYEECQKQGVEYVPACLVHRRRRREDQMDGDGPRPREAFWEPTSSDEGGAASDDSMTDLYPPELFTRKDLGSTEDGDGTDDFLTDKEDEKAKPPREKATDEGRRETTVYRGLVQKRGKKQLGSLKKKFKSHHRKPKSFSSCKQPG", "log2 fold change": 0.054},
      {"target": "SPIRE1 (UniProt Q08AE8)", "log2 fold change": 0.031},
      {"target": "SQLE (UniProt Q14534)", "log2 fold change": 0.054},
      {"target": "SPG11 (UniProt Q96JI7)", "log2 fold change": -0.253},
      {"target": "SYNE2 isoform 2 (UniProt Q8WXH0)", "log2 fold change": 0.044},
      {"target": "SMC4 (UniProt Q9NTJ3)", "sequence (Q9NTJ3 whole entry, looked up)": "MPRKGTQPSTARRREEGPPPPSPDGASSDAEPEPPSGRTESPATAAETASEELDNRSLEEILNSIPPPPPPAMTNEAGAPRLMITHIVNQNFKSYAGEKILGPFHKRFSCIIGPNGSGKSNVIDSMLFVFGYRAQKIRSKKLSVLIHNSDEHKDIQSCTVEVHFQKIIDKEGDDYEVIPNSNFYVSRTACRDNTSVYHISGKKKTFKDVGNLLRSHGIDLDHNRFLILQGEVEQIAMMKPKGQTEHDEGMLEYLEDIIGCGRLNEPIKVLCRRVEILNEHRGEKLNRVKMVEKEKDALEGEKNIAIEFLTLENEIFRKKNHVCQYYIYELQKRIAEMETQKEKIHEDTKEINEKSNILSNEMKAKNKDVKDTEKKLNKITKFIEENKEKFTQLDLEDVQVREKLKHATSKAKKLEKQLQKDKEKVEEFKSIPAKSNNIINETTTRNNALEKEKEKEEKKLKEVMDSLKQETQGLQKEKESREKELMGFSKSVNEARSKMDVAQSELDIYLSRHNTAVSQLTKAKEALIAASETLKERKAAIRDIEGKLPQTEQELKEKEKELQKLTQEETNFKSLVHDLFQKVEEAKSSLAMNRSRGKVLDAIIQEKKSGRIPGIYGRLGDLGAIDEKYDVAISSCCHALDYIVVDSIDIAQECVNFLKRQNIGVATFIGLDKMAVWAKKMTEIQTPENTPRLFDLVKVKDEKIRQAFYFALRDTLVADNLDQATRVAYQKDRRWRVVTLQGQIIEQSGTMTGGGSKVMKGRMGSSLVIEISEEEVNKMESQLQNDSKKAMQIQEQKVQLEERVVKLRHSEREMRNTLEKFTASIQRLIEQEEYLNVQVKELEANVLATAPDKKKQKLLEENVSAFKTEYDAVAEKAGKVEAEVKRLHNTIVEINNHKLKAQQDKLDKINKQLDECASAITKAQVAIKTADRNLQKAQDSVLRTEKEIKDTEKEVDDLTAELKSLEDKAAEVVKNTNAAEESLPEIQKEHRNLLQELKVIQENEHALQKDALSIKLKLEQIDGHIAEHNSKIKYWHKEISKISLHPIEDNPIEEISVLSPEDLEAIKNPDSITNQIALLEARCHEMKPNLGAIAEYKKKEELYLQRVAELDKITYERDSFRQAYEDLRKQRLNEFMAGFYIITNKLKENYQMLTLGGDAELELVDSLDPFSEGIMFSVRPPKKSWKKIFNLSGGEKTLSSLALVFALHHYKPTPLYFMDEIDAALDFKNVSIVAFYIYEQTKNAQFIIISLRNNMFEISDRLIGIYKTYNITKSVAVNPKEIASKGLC", "log2 fold change": 0.003},
      {"target": "TADA3 (UniProt O75528)", "log2 fold change": 0},
      {"target": "SMC4 (UniProt C9JJ64)", "log2 fold change": 0.179},
      {"target": "SH3GL3 isoform 3 (UniProt Q99963)", "log2 fold change": 0.033},
      {"target": "SNAP23 (UniProt O00161)", "log2 fold change": -0.038},
      {"target": "STOML2 (UniProt Q9UJZ1)", "log2 fold change": 0.004},
      {"target": "SULT1A1 (UniProt P50225)", "log2 fold change": -0.02}
    ]},
    {"compound": "CC1=C2C(=CC=C1)N=C(N(C2=O)C3=CC=CC=C3C)CN4C=NC5=C(N=CN=C54)N", "test": "log2 fold change, soluble protein after heating vs DMSO (PISA); higher = thermal stabilisation; K562 lysate, 10 uM; active = over 0.2 and 3.5 SD of the protein, either way, in both replicates (recomputed)", "outline": "as §1", "values": [
      {"target": "SMYD3 (UniProt Q9H7B4)", "log2 fold change": 0.035},
      {"target": "SPAG1 (UniProt Q07617)", "log2 fold change": 0.081},
      {"target": "SP1 (UniProt P08047)", "log2 fold change": 0.001},
      {"target": "SLC27A4 (UniProt Q6P1M0)", "log2 fold change": 0.054},
      {"target": "SMC1B isoform 3 (UniProt Q8NDV3)", "log2 fold change": 0.12},
      {"target": "SH3GL1 (UniProt Q99961)", "log2 fold change": 0.007},
      {"target": "STMN3 (UniProt Q9NZ72)", "log2 fold change": 0.065},
      {"target": "SFN (UniProt P31947)", "log2 fold change": -0.023},
      {"target": "SRGN (UniProt P10124)", "log2 fold change": 0.063},
      {"target": "SLC38A10 (UniProt Q9HBR0)", "log2 fold change": 0.036},
      {"target": "STK36 (UniProt Q9NRP7)", "log2 fold change": 0.163},
      {"target": "SPA17 (UniProt Q15506)", "log2 fold change": -0.006},
      {"target": "STUB1 (UniProt Q9UNE7)", "log2 fold change": -0.006},
      {"target": "SLC16A1 (UniProt P53985)", "log2 fold change": 0.042},
      {"target": "SPAG5 (UniProt Q96R06)", "log2 fold change": 0.021},
      {"target": "SLC12A6 (UniProt Q9UHW9)", "log2 fold change": 0.017},
      {"target": "TAF1B (UniProt Q53T94)", "log2 fold change": 0.499},
      {"target": "SF3B6 (UniProt Q9Y3B4)", "log2 fold change": -0.184},
      {"target": "SORBS3 (UniProt O60504)", "log2 fold change": -0.049},
      {"target": "SRPK1 (UniProt Q96SB4)", "log2 fold change": 0.004},
      {"target": "SURF2 (UniProt Q15527)", "log2 fold change": -0.054},
      {"target": "SPIRE1 (UniProt Q08AE8)", "log2 fold change": -0.006},
      {"target": "SQLE (UniProt Q14534)", "log2 fold change": -0.099},
      {"target": "SPG11 (UniProt Q96JI7)", "log2 fold change": 0.015},
      {"target": "SYNE2 isoform 2 (UniProt Q8WXH0)", "log2 fold change": 0.02},
      {"target": "SMC4 (UniProt Q9NTJ3)", "log2 fold change": -0.011},
      {"target": "TADA3 (UniProt O75528)", "log2 fold change": 0.087},
      {"target": "SH3GL3 isoform 3 (UniProt Q99963)", "log2 fold change": 0.133},
      {"target": "SNAP23 (UniProt O00161)", "log2 fold change": -0.005},
      {"target": "STOML2 (UniProt Q9UJZ1)", "log2 fold change": -0.027},
      {"target": "SULT1A1 (UniProt P50225)", "log2 fold change": 0}
    ]},
    {"compound": "Cc1sc2c(c1C)C(c1ccc(Cl)cc1)=N[C@@H](CC(=O)OC(C)(C)C)c1nnc(C)n1-2", "test": "log2 fold change, soluble protein after heating vs DMSO (PISA); higher = thermal stabilisation; K562 lysate, 10 uM; active = over 0.2 and 3.5 SD of the protein, either way, in both replicates (recomputed)", "outline": "as §1", "values": [
      {"target": "SMYD3 (UniProt Q9H7B4)", "log2 fold change": -0.001},
      {"target": "SP1 (UniProt P08047)", "log2 fold change": 0.038},
      {"target": "SLC27A4 (UniProt Q6P1M0)", "log2 fold change": -0.002},
      {"target": "SMC1B isoform 3 (UniProt Q8NDV3)", "log2 fold change": -0.063},
      {"target": "SH3GL1 (UniProt Q99961)", "log2 fold change": 0.012},
      {"target": "STMN3 (UniProt Q9NZ72)", "log2 fold change": -0.061},
      {"target": "SFN (UniProt P31947)", "log2 fold change": 0.041},
      {"target": "SRGN (UniProt P10124)", "log2 fold change": -0.03},
      {"target": "SLC38A10 (UniProt Q9HBR0)", "log2 fold change": -0.053},
      {"target": "STK36 (UniProt Q9NRP7)", "log2 fold change": -0.43},
      {"target": "SPA17 (UniProt Q15506)", "log2 fold change": -0.132},
      {"target": "STUB1 (UniProt Q9UNE7)", "log2 fold change": 0.035},
      {"target": "SLC16A1 (UniProt P53985)", "log2 fold change": 0.077},
      {"target": "SPAG5 (UniProt Q96R06)", "log2 fold change": 0.013},
      {"target": "SLC12A6 (UniProt Q9UHW9)", "log2 fold change": 0.036},
      {"target": "TAF1B (UniProt Q53T94)", "log2 fold change": -0.13},
      {"target": "SF3B6 (UniProt Q9Y3B4)", "log2 fold change": 0.014},
      {"target": "SORBS3 (UniProt O60504)", "log2 fold change": 0.028},
      {"target": "SRPK1 (UniProt Q96SB4)", "log2 fold change": -0.015},
      {"target": "SURF2 (UniProt Q15527)", "log2 fold change": 0.056},
      {"target": "SPIRE1 (UniProt Q08AE8)", "log2 fold change": -0.053},
      {"target": "SQLE (UniProt Q14534)", "log2 fold change": 0.012},
      {"target": "SPG11 (UniProt Q96JI7)", "log2 fold change": 0.067},
      {"target": "SYNE2 isoform 2 (UniProt Q8WXH0)", "log2 fold change": -0.065},
      {"target": "SMC4 (UniProt Q9NTJ3)", "log2 fold change": -0.005},
      {"target": "TADA3 (UniProt O75528)", "log2 fold change": -0.015},
      {"target": "SH3GL3 isoform 3 (UniProt Q99963)", "log2 fold change": -0.169},
      {"target": "SNAP23 (UniProt O00161)", "log2 fold change": 0.007},
      {"target": "STOML2 (UniProt Q9UJZ1)", "log2 fold change": -0.025},
      {"target": "SULT1A1 (UniProt P50225)", "log2 fold change": 0.051}
    ]}
  ]
}
